The campaign covered roughly 290,000 compounds. About 35 (0.01%) were called active.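 The calls were made as follows: active = EGFP signal decrease of at least 30% at 10 µM or well 3 SD below plate mean, unless failing retest; inactive = the rest, including hits failing retest or dose response.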 The list comes from a sample in which actives are over-represented; it also holds similar structures and randomly drawn compounds.
biological target: p/CIP-EGFP fusion (nuclear receptor coactivator 3, mouse) (UniProt Q05BA5); test: compounds lowering mouse p/CIP (NCOA3) protein levels – fluorescence, F442A cells, EGFP fusion, primary screen (AID 1984); conditions: 16 h, at 10 µM, hits give high values
Sequence (Q05BA5 1-1403): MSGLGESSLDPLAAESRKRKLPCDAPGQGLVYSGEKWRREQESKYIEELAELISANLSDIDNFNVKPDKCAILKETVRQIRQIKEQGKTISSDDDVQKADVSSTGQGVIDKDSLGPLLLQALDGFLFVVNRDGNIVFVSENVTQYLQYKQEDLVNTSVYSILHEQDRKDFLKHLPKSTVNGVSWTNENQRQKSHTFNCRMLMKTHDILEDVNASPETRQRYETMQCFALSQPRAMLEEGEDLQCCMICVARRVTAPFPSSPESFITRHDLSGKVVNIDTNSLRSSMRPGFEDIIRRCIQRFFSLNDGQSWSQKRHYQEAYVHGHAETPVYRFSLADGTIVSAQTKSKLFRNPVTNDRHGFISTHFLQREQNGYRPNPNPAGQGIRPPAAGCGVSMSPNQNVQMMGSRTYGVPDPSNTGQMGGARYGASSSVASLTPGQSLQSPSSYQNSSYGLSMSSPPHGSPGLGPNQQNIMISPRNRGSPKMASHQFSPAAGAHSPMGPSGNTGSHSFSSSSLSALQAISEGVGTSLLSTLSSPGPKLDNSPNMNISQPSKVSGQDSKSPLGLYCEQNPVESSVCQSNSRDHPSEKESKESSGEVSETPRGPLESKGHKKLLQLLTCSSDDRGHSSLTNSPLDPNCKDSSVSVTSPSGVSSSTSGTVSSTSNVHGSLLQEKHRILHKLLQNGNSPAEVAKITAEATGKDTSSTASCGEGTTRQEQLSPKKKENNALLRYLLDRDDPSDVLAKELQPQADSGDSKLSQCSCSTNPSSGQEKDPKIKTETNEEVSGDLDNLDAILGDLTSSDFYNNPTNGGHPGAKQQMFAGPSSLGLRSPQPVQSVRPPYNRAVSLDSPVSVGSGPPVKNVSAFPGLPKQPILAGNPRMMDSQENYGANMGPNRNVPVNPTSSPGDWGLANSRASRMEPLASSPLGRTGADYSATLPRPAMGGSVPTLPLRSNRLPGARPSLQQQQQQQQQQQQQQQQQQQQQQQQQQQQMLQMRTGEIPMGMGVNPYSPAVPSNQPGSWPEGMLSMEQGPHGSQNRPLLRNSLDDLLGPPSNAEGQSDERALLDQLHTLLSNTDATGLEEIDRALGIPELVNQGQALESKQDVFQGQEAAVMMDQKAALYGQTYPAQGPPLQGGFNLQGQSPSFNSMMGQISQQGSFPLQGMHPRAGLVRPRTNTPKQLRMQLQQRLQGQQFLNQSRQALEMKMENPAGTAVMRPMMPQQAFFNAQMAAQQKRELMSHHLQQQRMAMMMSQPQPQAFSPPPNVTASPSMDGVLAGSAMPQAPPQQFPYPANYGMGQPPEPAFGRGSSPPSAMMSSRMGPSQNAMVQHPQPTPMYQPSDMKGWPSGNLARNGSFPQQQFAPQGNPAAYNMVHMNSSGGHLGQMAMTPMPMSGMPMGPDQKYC

Decrease of EGFP signal, inactive:
CC(NCCc1ccc(S(N)(=O)=O)cc1)C(=O)NCc1ccccc1 (stereo unspecified) -40%
O=S(=O)(NC1CC2CCC1C2)c1ccc(Cl)cc1 (stereo unspecified) -15.4%
COc1ccccc1NC(=S)N1CCN(c2ccc(F)cc2)CC1 -2%
CCCOc1ccc(Cc2c(O)nc(N)[nH]c2=O)cc1C -10.4%
CC1(C)CCSC(/C=C/c2ccccc2)=N1 -5.5%
CSc1ccc(/C=C/C(=O)NC23CC4CC(CC(C4)C2)C3)cc1 0.4%
COCc1c(C(=O)N/N=C(\C)c2ccncc2)nnn1-c1nonc1N 1.8%
O=S(=O)([N-]c1nc2ccccc2nc1-[n+]1ccc(Cc2ccccc2)cc1)c1ccc(Br)s1 -27.8%
CCCc1cc(C(=O)N2CCCC(CO)(CCCc3ccccc3)C2)n(C)n1 (stereo unspecified) -7.2%
COc1ccc2[nH]c(C(=O)N/N=C/c3cc(OC)c(OC)c(OC)c3)cc2c1 -8.7%
Cc1ccc(NS(=O)(=O)c2cc3c(cc2C)NC(=O)CO3)cc1 -4.5%
CCOCCc1nn2c(=O)cc(CSCC(=O)Nc3cccc(C)c3C)nc2s1 4.4%
COc1ccc(N2CCC(N3CCN(C)C(CCO)C3)CC2)cc1 (stereo unspecified) 13.5%
O=C(NCc1ccccc1)C(c1cccnc1)N(C(=O)c1csnn1)c1ccc(F)cc1 (stereo unspecified) -5.9%
Cc1cc2c(=O)n(CC(=O)NCC(=O)Nc3ccc(C(C)C)cc3)cnc2s1 3.7%
COC(=O)c1sc(-c2ccc(C(C)(C)C)cc2)cc1NC(=O)/C=C/C(=O)O -12.7%
O=C(O)/C=C/C(=O)NNc1ccc([N+](=O)[O-])cc1 -13%
Nc1nc(Nc2ccccc2F)nc(NC2CCCCC2)c1[N+](=O)[O-] -4.1%
COc1ccc(CN2CCN(Cc3ccc(OC)c(OC)c3OC)CC2)cc1 -4.7%
C=CCSc1nnc(N2C(=O)C(O)=C(C(=O)c3ccco3)C2c2ccc(F)cc2)s1 (stereo unspecified) -15.4%
Cc1ccc(CNC(=O)CCC(=O)N2CC(C)Sc3ccccc32)cc1 (stereo unspecified) -1.6%
CC(C)CC(O)C1CCN(C(=O)CCc2nnc(-c3ccc4c(c3)OCO4)o2)CC1 (stereo unspecified) -14.9%
O=C(c1ccc2nc(N3CCOCC3)sc2c1)N1CCN(c2ccc(Cl)cc2)CC1 -11.7%
COc1ccc(C(C(=O)NCC2CCCO2)N(C(=O)Cn2nnc3ccccc32)c2ccc(NC(C)=O)cc2)cc1OC (stereo unspecified) -4.9%
O=C(c1cc(COc2ccc(F)cc2F)on1)N1CCOCC1 -0.2%
O=C(NCc1ccco1)/C(=C/c1cccc([N+](=O)[O-])c1)NC(=O)c1ccco1 1%
Cc1ccccc1N1CCN(C2CCCN(C(=O)c3ocnc3C)C2)CC1 (stereo unspecified) -18.6%
COc1cc(/C=N/NC(=O)c2cccnc2)ccc1OC(=O)c1cccc(Br)c1 -4.4%
CS(=O)(=O)N(CC(=O)Nc1ccc(F)cc1)C1CCCCC1 -0.5%
CC(C)CNC(=O)COC(=O)c1ccccc1OCC(=O)Nc1ccc(Br)cc1 -13.9%
Cc1c(C(=O)NCCN(C)C)oc2ccc(S(=O)(=O)N3CCCC3)cc12 -12.5%
O=C(Nc1ccc(C(=O)O)cc1)/C(=C\c1ccccc1)NC(=O)c1ccc(Br)cc1 -17.7%
Cc1c(Cl)c([N+](=O)[O-])nn1CC(=O)NCCCN1CCOCC1 5.3%
COc1cc(/C=C2\C(=N)N3N=C(CC(=O)N4CCOCC4)SC3=NC2=O)cc(OC)c1OC -17%
O=C(NC(=S)Nc1ccc2oc(=O)ccc2c1)c1ccc(-c2cccc(Cl)c2Cl)o1 -4.3%
CN(C)CCN(Cc1ccccc1)S(=O)(=O)c1csc(C(N)=O)c1 15.1%
COC(=O)C1CCCCN1C(=O)c1ccc(OC2CCN(C(C)=O)CC2)c(OC)c1 (stereo unspecified) 0.9%
O=C(Cc1ccccc1Cl)N1CCOCC1 -2.9%
Cc1c2cnn(CC(=O)NCCCN3CC(C)CC(C)C3)c(=O)c2c(C)n1Cc1ccc(Cl)cc1 (stereo unspecified) 0.5%
CCCC[C@H]1COCCS(=O)(=O)N1Cc1cccc(Cl)c1 -5.5%
O=C1COc2ccc(S(=O)(=O)NCCc3ccc(Cl)cc3)cc2N1 8.8%
Cc1cc(NC(=O)c2ccco2)c(=O)n(Cc2c(F)cccc2Cl)c1 -5.8%
Cc1cc(S(=O)(=O)Nc2ccc(C(=O)NCC(c3ccco3)N3CCCC3)cc2)ccc1F (stereo unspecified) -3%
COc1ccc(CCNc2ncnc3c2nnn3Cc2ccccc2)cc1 -4%
COc1ccc(Cc2nnc(N/N=C/c3ccccc3O)[nH]c2=O)cc1OC -4%
O=C(NNC1=C(C(=O)C(F)(F)F)CCC1)c1ccncc1 -15.9%
Cc1ccnc(N2C(=O)c3ccc([N+](=O)[O-])cc3C2=O)c1 -1.5%
COc1ccc2c(C(=O)c3ccc(C)cc3)n(CCC(N)=O)[n+]([O-])c2c1 -5.8%
CC(C)C(C(=O)NCc1ccco1)N(CC1CCCO1)C(=O)CNS(=O)(=O)c1ccc(F)cc1 (stereo unspecified) -1.5%
Cc1cccc(NC(=O)NC2(C)CCS(=O)(=O)C2)c1 (stereo unspecified) -6.6%
O=C(O)C1CCCN1S(=O)(=O)c1ccc(Br)cc1 (stereo unspecified) -0.2%
Cc1ccc(C)c(N2CCN(S(=O)(=O)c3c(C)[nH]c(C)c3C(=O)N3CCCC3)CC2)c1 3.6%
O=C(NCc1ccncc1)C1CCCN(S(=O)(=O)c2ccc(Br)cc2)C1 (stereo unspecified) -8.8%
COc1ccc(NS(=O)(=O)c2cccc3nsnc23)cc1Cl -11.8%
COc1ccc(C(=O)C2CCCN(C(=O)c3cc4nc(C)cc(C)n4n3)C2)cc1F (stereo unspecified) -9.2%
CCn1c(SCC(=O)NC2CC2)nnc1-c1ccccn1 0.1%
Cc1nc2cc(C(F)(F)F)ccc2n1CCNc1nc(-c2cc(Cl)c(N)c(Cl)c2)cs1 -2.4%
NC(=O)C(Cc1ccccc1)NC(=O)C12CC3CC(CC(C3)C1)C2 (stereo unspecified) -4.8%
Cc1nn(C)c(Cl)c1CN1CCC(Oc2ccc(C(=O)N3CCCC3)cc2)CC1 -12%
CC(C(=O)c1ccc(-c2ccccc2)cc1)[n+]1cccc(Br)c1 (stereo unspecified) -9.6%
O=C(Nc1cccc(-n2cnnn2)c1)c1cccnc1 2.8%
CCc1ccc(C(=O)NN=C2CCCCCC2)s1 -8.5%
CC(C)(C)NC(=O)C(c1ccc(Cl)cc1)N(CCO)C(=O)c1snc(C(N)=O)c1N (stereo unspecified) 2.5%
COc1ccccc1NC(=O)CSc1nnc(CNC(=O)c2ccccc2F)o1 -0.3%
CCSc1nc(O)c(C(c2cccc(OC)c2)c2c(O)nc(SCC)[nH]c2=O)c(=O)[nH]1 -4%
COc1cc2ccccc2cc1C(=O)Nc1ccccc1C -1.6%
CCc1cccc(NC(=O)CCCN2C(=O)C(c3ccccc3)Oc3cccnc32)c1 (stereo unspecified) 4.5%
O=C(Nc1ccc(O)cc1)c1ccc(NC(=O)c2ccco2)cc1 -4.6%
COc1ccc(C)cc1Nc1n[n+](-c2ccccc2)c(-c2cccc(Cl)c2Cl)s1 6.4%
CCc1ccc(OCC(=O)N(Cc2ccccc2)C2CCS(=O)(=O)C2)cc1 (stereo unspecified) -11.2%
COCc1ccc(CN2CCC(Oc3ccc(C(=O)NCc4ccccn4)cc3)CC2)o1 -10.7%
COC(c1ccccc1)(c1ccccc1)C(Oc1nc(C)cc(C)n1)C(=O)O (stereo unspecified) 0%
CN(C)S(=O)(=O)c1cccc(NC(=O)COC(=O)C2(c3ccccc3F)CCCC2)c1 -3%
Cc1[nH]c2ccccc2c1C(=O)CN1CCCC(C)C1 (stereo unspecified) -10.8%
CCOc1ccccc1N1CCN(C(=O)c2ccc3[nH]c(C)c(C)c3c2)CC1 6.3%
C=CCn1c(C23CC4CC(CC(C4)C2)C3)n[nH]c1=S -8.9%
CCOc1cc(CN2CCCC(CO)(Cc3ccc(F)cc3F)C2)ccc1OC (stereo unspecified) -5.3%
CC(Oc1cc2oc(=O)c3c(c2cc1Cl)CCCC3)C(=O)NCc1ccncc1 (stereo unspecified) -2.1%
CC(=O)c1cccc(NC(=O)C2CCN(C(=O)c3ccccc3Cl)CC2)c1 4.2%
Cc1ccc(N(Cc2cc(=O)[nH]c3ccccc23)C(=O)CCl)cc1 -8.8%
OC(CNC1CCCC1)COc1ccc(F)cc1 (stereo unspecified) 26.4%
Cc1ccc(C(=O)N/C(=C\c2cn(C)c3ccccc23)C(=O)N2CCN(C)CC2)cc1 3.7%
CCOc1ccc(CN(C)C(=O)c2ccc(=O)[nH]c2)cc1 5.1%
COc1ccc(-c2n[nH]c3c2CN(C(=O)c2ccc(F)cc2)CC3)cc1 -14.3%
COc1ccc(NC2CCCN(C(=O)c3ccncc3)C2)cc1 (stereo unspecified) -13.8%
COc1ccc(CCNC(=O)CCc2cn(C)c3ccccc23)c(OC)c1 -1.8%
CNc1[nH]ncc1[N+](=O)[O-] 11.8%
O=C(CNC(=O)c1ccccc1)Oc1ccc([N+](=O)[O-])cc1 -14%
c1ccc(-n2cccc2)c(N2CCCCC2)c1 -13.4%
Cc1ccc(C(CNC(=O)Nc2cccc(C)c2)N2CCN(C)CC2)cc1 (stereo unspecified) -22.3%
CCc1ccc(Oc2coc3cc(O)ccc3c2=O)cc1 -7.6%
